# This is part of a sample that, as a whole, favours compounds with a hit. Of some 79,000 tested, about 15% had one in any assay. Unmarked numbers belong to inactive results. Active and inactive are the calls of the source. Rule as the data show it: active = growth inhibition above about 70%; inactive = the rest.
# Columns and labels:
# [1] = NCI Yeast Anticancer Drug Screen. Data for the rad50 strain (AID 155);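 also: 0% = growth of vehicle-only cultures of the same strain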; conditions: S. cerevisiae rad50 strain growth inhibition; at 50.0 µM; stronger effect = higher value
# Procedure, shortened: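 Inhibition values express reduced yeast growth in compound-treated cultures relative to vehicle-treated controls.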
# [2] = NCI Yeast Anticancer Drug Screen. Data for the mec2-1 strain (AID 157); conditions: S. cerevisiae mec2-1 strain, at 50.0 µM, stronger effect = higher value
# Procedure, shortened: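 Using mec2-1 yeast: add compound, measure growth, express inhibition versus vehicle-treated cultures.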
# [3] = NCI Yeast Anticancer Drug Screen. Data for the sgs1 mgt1 strain (AID 161);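 also: 0% = growth of cultures given vehicle only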; conditions: S. cerevisiae sgs1 mgt1 strain, at 50.0 µM, stronger effect = higher value
# Procedure, shortened: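 Yeast cells carrying a defined DNA-repair defect were exposed to test compounds. Growth inhibition was measured relative to vehicle-treated controls.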
# [4] = NCI Yeast Anticancer Drug Screen. Data for the cln2 rad14 strain (AID 165);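 also: 0% = growth equal to vehicle treated cultures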; conditions: S. cerevisiae cln2 rad14 strain, at 50.0 µM, stronger effect = higher value
# Procedure, shortened: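 Yeast strain cln2 rad14, bearing defects in cell cycle control and DNA repair, serves as the test system; values reflect growth inhibition compared with vehicle.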
# [5] = NCI Yeast Anticancer Drug Screen. Data for the bub3 strain (AID 167); conditions: S. cerevisiae bub3 mutant strain, at 50.0 µM, stronger effect = higher value
# Procedure, shortened: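 Steps: expose the mutant yeast strain to compound; grow alongside vehicle-treated cultures; measure growth; express inhibition against the vehicle cultures.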
# [6] = NCI Yeast Anticancer Drug Screen. Data for the mlh1 rad18 strain (AID 175); conditions: S. cerevisiae mlh1 rad18 strain growth inhibition; at 50.0 µM; stronger effect = higher value
# Procedure, shortened: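 Steps: expose repair-defective yeast to compound; measure growth; express inhibition against vehicle-treated controls.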
Compound,growth inhibition [1],growth inhibition [2],growth inhibition [3],growth inhibition [4],growth inhibition [5],growth inhibition [6]
CC(/C=N/N(C)C1=NCCCCN1)=N/N(C)C1=NCCCCN1,23.9%,12.7%,18.5%,-21.6%,-2.5%,29.4%
O=c1cc(O)nc(CO)[nH]1,-4.15%,-5.75%,-41.9%,-14.7%,3.9%,2.6%
N#Cc1ccc(Br)cc1,7.95%,-3.45%,16.6%,-19.9%,-6.2%,18.1%
CCc1cc2c(cc1C(=O)/C=C\c1ccco1)C(C)(C)CCC2(C)C,97.2% (active),98.2% (active),97.5% (active),96.8% (active),97.7% (active),97.8% (active)
O=c1[nH]nc(-c2ccc(Cl)cc2)c2cc(Cl)c(Cl)cc12,-6.45%,-11.3%,-10.7%,-57.9%,-5.2%,-20.7%
CCC(CC)NNC(CC)CC,-1.8%,-0.6%,-8.05%,5.35%,-16.3%,-8.25%
Cc1ccc(NCC#N)cc1,27.1%,15.2%,-1.1%,-12.6%,15.4%,36.5%
CCN(CC)CCOC(=O)Nc1cc(C)cc(C)c1,24.6%,-9.15%,27.5%,16.4%,31.9%,17.1%
CCSc1ncnc2nc[nH]c12,9%,-8.8%,4.4%,-18.4%,-9.55%,8.4%
O=c1[nH][nH]c(=O)c2nc3c(nc12)c1nc2c(=O)[nH][nH]c(=O)c2nc1c1nc2c(=O)[nH][nH]c(=O)c2nc31,-1.6%,21.4%,21.1%,-2.55%,-11.1%,8.2%
CC(=O)OC(=O)C(=O)C(F)C(O)C(C)C (configuration not stated),-16.6%,-13.9%,-14.2%,-10.4%,-13.4%,7.45%
NC(=O)CCCCCCCCCCBr,15.6%,21.2%,8.85%,20.2%,22.8%,42.3%
O=C(O)c1nnn(Cc2ccccc2)c1C(=O)O,7.75%,-6%,-17.6%,2.35%,15.8%,20%
CCCSCCC(N)C(=O)O (configuration not stated),-33.2%,-15.9%,0.55%,-5.7%,-2.9%,-4.95%
CCOC(=O)c1c(C)c2c(n1C)CCC(CCC(C)=O)C2=O (configuration not stated),5.6%,5.5%,-0.4%,14.3%,6.7%,3.15%
C[S+]1C=C(c2ccccc2)SC=C1c1ccccc1 (configuration not stated),35.2%,32.9%,59.6%,8.3%,47%,55%
COc1ccc2c(c1)c1c3c(ccc4ncn2c43)N(CCN(C)C)CCN=1,-27.1%,-26.1%,-9.25%,-6.3%,1.4%,-37.6%
C=C(C)COC1CCCCO1 (configuration not stated),-3.75%,-15.1%,-36.7%,14.7%,-42.3%,-39.1%
OC(c1ccccc1)c1ccc2c(c1)CCC2 (configuration not stated),3.55%,-8.65%,-6.1%,-25.1%,-18%,5.3%

Compound,growth inhibition [1],growth inhibition [2],growth inhibition [3],growth inhibition [4],growth inhibition [5],growth inhibition [6]
CC(=O)OCC1OC(n2c3c(c(-c4ccc(Cl)cc4)c(C#N)c2=S)C(=O)CC(C)(C)C3)C(OC(C)=O)C(OC(C)=O)C1OC(C)=O (configuration not stated),16.1%,-10.9%,12.6%,-5.25%,23.4%,-37.5%
CCCCN(C=O)CCCC,20.7%,17.3%,17.4%,9.45%,4.75%,3.7%
Cn1nnnc1/C(=C/c1ccccc1)C(=O)O,12.9%,-0.15%,0.1%,-18.9%,12.1%,12.2%
Cc1nc(C)c(C(=O)NNC(=O)Cc2ccccc2)cc1C(=O)NNC(=O)Cc1ccccc1,-32%,1.35%,-0.9%,15.5%,-5.55%,-32.4%
OC12c3ccccc3C1CCCCCC21OCCCO1 (configuration not stated),-9.4%,-27.8%,-31.8%,-17.4%,-8.4%,-19.9%
O=C(NN1C(=O)C(Cl)C1c1ccccc1O)c1ccccc1O (configuration not stated),-5.85%,-26.5%,-15.6%,-15.1%,-16.6%,-29.4%
CCCCOC(=O)c1cccc2c1-c1ccccc1C2=O,9.75%,-6.55%,-2%,-14.9%,13.8%,-0.7%
CSc1ccc(C(N)=O)cn1,-1.2%,-12.2%,-7.05%,-36%,-22.1%,1.15%
Cc1cc2nc(/N=C/c3nc(O)c(C)[nH]3)[nH]c2cc1C,33.2%,22.4%,59%,20.4%,14.1%,56%
O=[N+]([O-])c1cc2c(c3nonc13)OCCCCO2,5.95%,25.5%,47.4%,23.2%,23.7%,77% (active)
Cc1ccc(S(=O)(=O)N/N=C2/C(=O)NC(=O)C(=O)C2c2nc3ccccc3s2)cc1 (configuration not stated),12.4%,-2.6%,13.6%,-19.1%,8.45%,12.4%
CC(=O)NNc1nc(C)c(C(=O)NNC(=O)C(=O)Nc2ccc(C)c(C)c2)s1,8.7%,-1.2%,-6.05%,4.8%,20.9%,-1.45%
CC(=O)OCCOCCN1CCN(c2c(O)c3c(c(O)c2Cl)C(=O)C=CC3=O)CC1,79.7% (active),88.2% (active),90.8% (active),87.1% (active),89.3% (active),89.8% (active)
COc1ccc2ccccc2c1Cc1c(O)ccc2ccccc12,15.7%,-4.55%,0.75%,-40%,-3.1%,8%
CC1=N/C(=C/c2ccc3c(c2)OCO3)C(=O)O1,5.05%,6.1%,6.05%,-24.9%,-4.6%,14%
O=C(Nc1ccccc1C/C(=N/O)c1ccc2c(c1)OCO2)c1ccccc1,51.5%,0.4%,54.1%,-32%,3.55%,23.4%
O=C1N2Cc3c4ccc5c3CN3C(=O)N6Cc7c(ccc(c7CN1C6(c1ccccc1)C23c1ccccc1)OCCOCCOc1cc(Br)c(Br)cc1OCCOCCO4)OCCOCCOc1cc(Br)c(Br)cc1OCCOCCO5 (configuration not stated),-4.95%,8.95%,-3.45%,18.1%,-1.8%,-16.4%
c1ccc(Sc2cc(Sc3ccccc3)c3cccccc2-3)cc1,17.9%,-21.9%,-27.4%,-6.05%,5.25%,3.2%

# From PubChem BioAssay (NCI)
